The results in this text go back to the supplement of paper PMC10732440.

± gives the standard deviation of the averaged measurements.

One assay deals with Caenorhabditis elegans N2 infected with Nematocida parisii ERTm1. Nature of the assay: progeny production relative to DMSO uninfected control; higher = more progeny despite microsporidia infection (inhibition of infection with low host toxicity). The conditions noted are these: infection time 6 days; 40 µM. The procedure:
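Bleach-synchronised C. elegans N2 L1 larvae (100 per well) were grown in 96-well plates in K-medium with 5x E. coli OP50 and 15,000 N. parisii spores/uL, plus Pandemic Response Box compound at 100 uM or 40 uM (1% DMSO), for 6 days at 21 C with shaking. Worms were stained with Rose Bengal, scanned on a flatbed scanner and counted with WorMachine. Progeny production is given as % of the DMSO uninfected control (triplicate wells), so higher values mean the compound restores progeny despite infection.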
In the case of `Cc1ccc(S(=O)(=O)Nc2cccc3cccnc23)cc1`, the progeny production was found to be 6.57 ± 3.6%.

`CC(C)(C)c1cc(CCC(=O)N2CCC2)cc(C(C)(C)C)c1O`: the progeny production stood at 5.76 ± 2.7%.

In turn, `Cc1ccc(C)c(OCCCCCCN2C[C@H](O)[C@@H](O)[C@H](O)[C@H]2CO)c1` came in with a progeny production of 3.54 ± 0.93%.

With `OB1OCc2c1ccc(Cl)c2F`, the progeny production worked out at 4.06 ± 1%.

Compound `COc1ccc(C2CNC(=O)C2)cc1OC1CCCC1` (stereo not given) registered a progeny production of 4.65 ± 2.2%.

Consider `CC(C)Nc1ncnc2c1cnn2-c1ccc(Cl)cc1`, for which the progeny production came out at 8.31 ± 1.1%.

In turn, `Nc1nc(O)c(Br)c(-c2cccc(Cl)c2)n1` registered a progeny production of 4.12 ± 0.52%.

As for `O=C(N[C@H](Cc1cccc2ccccc12)C(=O)NCCc1c[nH]cn1)C1Cc2ccccc2C1`, the progeny production came out at 7.87 ± 3.1%.

Turning to `COc1ccc(-n2cnc3cc(NCc4ccco4)ccc32)cc1`, the progeny production turned out to be 10 ± 2.1%.

`Cn1c2ccccc2c(=O)c2c(O)cccc21`: the progeny production was determined as 3.85 ± 0.59%.

The compound `COc1ccc(SC(=O)N[C@H](CCC(=O)O)C(=O)O)cc1` yielded a progeny production of 9.06 ± 7.1%.

In turn, `Cc1ccccc1NC(=O)Nc1cccc([N+](=O)[O-])c1` displayed a progeny production of 4.55 ± 2.1%.

Regarding `O=C(c1ccc(F)cc1)N1CCN2C(=O)c3ccccc3C12c1ccccc1` (stereo not given), the progeny production amounted to 2.5 ± 1.4%.

Turning to `CC[C@H](NC(=O)[C@H](C)NC)C(=O)N1C[C@@H](O)C[C@H]1Cc1c(-c2[nH]c3cc(F)ccc3c2C[C@@H]2C[C@H](O)CN2C(=O)[C@H](CC)NC(=O)[C@H](C)NC)[nH]c2cc(F)ccc12`, the progeny production came out at 6.99 ± 3.1%.

Regarding `O=[N+]([O-])/C(Br)=C/c1ccc(Br)o1`, the progeny production came out at 5.77 ± 1.4%.

`O=C(O)/C=C/C=C/c1cccc(Oc2cc(Cl)cc(Cl)c2)c1` returned a progeny production of 7.69 ± 2.2%.

For the compound `Cc1cc(O)c2c(c1)C(=O)c1c(I)c(O)c(I)c(O)c1C2=O`, the progeny production turned out to be 8.9 ± 5.8%.

Compound `CCN(CC)CCCC(C)Nc1ccnc2cc(Cl)ccc12` (stereo not given) registered a progeny production of 8.75 ± 5.2%.

With `NC(=O)[C@@H]1CC[C@@H]2CN1C(=O)N2OS(=O)(=O)O`, the progeny production turned out to be 8.69 ± 1.4%.

Regarding `C[C@@H](NC(=O)c1ccccc1-c1ccccc1)B(O)O`, the progeny production turned out to be 3.09 ± 1.4%.

The assay is the same for the next values; noted with them: infection time 6 days; 100 µM.
In turn, `Cc1ccc(S(=O)(=O)Nc2cccc3cccnc23)cc1` showed a progeny production of 7.42 ± 4.3%.

The compound `CC(C)(C)c1cc(CCC(=O)N2CCC2)cc(C(C)(C)C)c1O` showed a progeny production of 14.4 ± 8.6%.

With `Cc1ccc(C)c(OCCCCCCN2C[C@H](O)[C@@H](O)[C@H](O)[C@H]2CO)c1`, the progeny production came out at 14.1 ± 11%.

Compound `OB1OCc2c1ccc(Cl)c2F` registered a progeny production of 18.5 ± 12%.

Take `COc1ccc(C2CNC(=O)C2)cc1OC1CCCC1` (stereo not given): the progeny production amounted to 11.2 ± 9.9%.

`CC(C)Nc1ncnc2c1cnn2-c1ccc(Cl)cc1` gave a progeny production of 4.15 ± 2.5%.

`Nc1nc(O)c(Br)c(-c2cccc(Cl)c2)n1`: the progeny production came to 12.1 ± 5.2%.

Take `O=C(N[C@H](Cc1cccc2ccccc12)C(=O)NCCc1c[nH]cn1)C1Cc2ccccc2C1`: the progeny production was 17.2 ± 4.5%.

With `COc1ccc(-n2cnc3cc(NCc4ccco4)ccc32)cc1`, the progeny production was found to be 17.2 ± 0.88%.

For the compound `Cn1c2ccccc2c(=O)c2c(O)cccc21`, the progeny production turned out to be 13.6 ± 7.8%.

`COc1ccc(SC(=O)N[C@H](CCC(=O)O)C(=O)O)cc1` had a progeny production of 11.3 ± 0.6%.

Turning to `Cc1ccccc1NC(=O)Nc1cccc([N+](=O)[O-])c1`, the progeny production turned out to be 13.8 ± 4.8%.

As to `O=C(c1ccc(F)cc1)N1CCN2C(=O)c3ccccc3C12c1ccccc1` (stereo not given), the progeny production was 7.13 ± 5%.

`CC[C@H](NC(=O)[C@H](C)NC)C(=O)N1C[C@@H](O)C[C@H]1Cc1c(-c2[nH]c3cc(F)ccc3c2C[C@@H]2C[C@H](O)CN2C(=O)[C@H](CC)NC(=O)[C@H](C)NC)[nH]c2cc(F)ccc12` returned a progeny production of 17.7 ± 7.7%.

Compound `O=[N+]([O-])/C(Br)=C/c1ccc(Br)o1` yielded a progeny production of 26.4 ± 9.5%.

Take `O=C(O)/C=C/C=C/c1cccc(Oc2cc(Cl)cc(Cl)c2)c1`: the progeny production was 13 ± 7.6%.

`Cc1cc(O)c2c(c1)C(=O)c1c(I)c(O)c(I)c(O)c1C2=O` had a progeny production of 25.1 ± 5.2%.

The compound `CCN(CC)CCCC(C)Nc1ccnc2cc(Cl)ccc12` (stereo not given) came in with a progeny production of 5.16 ± 3.5%.

Compound `NC(=O)[C@@H]1CC[C@@H]2CN1C(=O)N2OS(=O)(=O)O` yielded a progeny production of 22.2 ± 16%.

Consider `C[C@@H](NC(=O)c1ccccc1-c1ccccc1)B(O)O`, for which the progeny production worked out at 21.8 ± 15%.
